# CHX counter: counter-screen for Shiga toxin inhibitors: cycloheximide protein synthesis inhibition | cell reporter, cycloheximide protein synthesis inhibition counterscreen | max response, % | 300,000 compounds, 12% hits; in the data active = max response mostly above about 13%, no sharp cut-off; inactive = mostly below about 14%; note: read at 38.3 µM for the half of the compounds with a filed dose; 0% is about no effect
# Pf growth 96h: P. falciparum growth inhibition at 96 hour, primary screen for plastid delayed-death inhibitors; P. falciparum luciferase reporter growth, 96 h; Potency, µM (highest dose often 28.7 µM), without a hit: top-dose activity change, negative = inhibition, most hits filed as inhibitors; 320,000 compounds, 6.9% hits; note: potency is the fitted concentration of half-maximal effect; % is set by controls: 0 for no effect and ±100 for the full control effect
#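 Luminescence readout: decreased luciferase signal marks inhibited growth of reporter-expressing P. falciparum in infected red cells (2% hematocrit, 0.05% parasitemia final), exposed to compound two generations (96 h, 37 C, 5% CO2).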
# NS1 inh: blocks influenza NS1 protein function; AID 2326; Potency, µM (series often up to 46.1 µM), without a hit: at the top dose activity, positive = more growth; 270,000 compounds, 0.4% hits; calls by dose curve; note: potency is the fitted concentration of half-maximal effect; actives are rising curves; nearly all actives have a fitted effect of over 50% in size
#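 In this qHTS, NS1 from influenza A is expressed in budding yeast, where it slows growth. Cells are switched from glucose to 2% galactose medium (pH 6.0, -URA), treated with compound, and growth recovery is read at OD600.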
# Pf growth 48h: inhibits P. falciparum growth in the first generation, 48 h | AID 504832 | Potency, µM (titrated, usually from 28.7 µM), for the others: top-dose activity change, negative = inhibition, hits mostly inhibitors | P. falciparum luciferase growth in erythrocytes, 48 h | 310,000 compounds, 5.9% hits; note: potency is the fitted concentration of half-maximal effect; % is set by controls: 0 for no effect and ±100 for the full control effect
#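 Here the parasites carry a stable luciferase gene and grow inside erythrocytes in Albumax-based RPMI medium with compound for one erythrocytic cycle. Activity is scored as loss of luminescent signal.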
# SARS PLpro yeast: blocks SARS-CoV papain-like protease in a yeast assay. S. cerevisiae expressing SARS-CoV PLpro, growth rescue. Potency, µM (highest dose often 32.9 µM), without a hit: top-dose activity, positive = growth rescue, hits mostly activators. 330,000 compounds, 0.19% hits. AID 485353; calls by dose curve; note: potency is the fitted concentration of half-maximal effect; 0% is about no effect; nearly all actives have a fitted effect of over 55% in size
# Shiga inhibitor: Shiga toxin inhibition; Vero cells, Shiga toxin protein synthesis inhibition reporter; inhibition, % at 38.7 µM; 290,000 compounds, 9.2% hits; AID 2315; in the data active = inhibition mostly above about 28%, no sharp cut-off; inactive = mostly below about 43%; note: 0% is about no effect
# Numbers without * were called inactive; i = inactive; ? = inconclusive; / = no result given; ! = a repeat was not active; [ ] = remark or other dose. This is a sample that favours compounds with a hit; in the whole collection about 21% have one here. Unless noted, calls come from the whole dose curve; as a rule, active = well fitted inhibition curve with a large enough effect; inconclusive = small, poorly fitted or top-dose-only effect, or another doubt; inactive = no such curve, though single readings can be large or run the other way.
SMILES,CHX counter,Pf growth 96h,NS1 inh,Pf growth 48h,SARS PLpro yeast,Shiga inhibitor
COc1ccc(CNC[C@H]2O[C@@H](n3cnc4c(N)ncnc43)[C@H](O)[C@@H]2O)cc1OC,/,/,/,/,21.1%,/
CCOC(=O)n1n[n+]([O-])c2ccccc21,-3.0,9.3%,-2.1%,1.0%,-3.0%,-9.4
O=C(NC(=S)Nc1ccc2oc(=O)ccc2c1)c1ccccc1F,24.6*,35.4%,-3.0%,33.2%,-0.2%,-13.7
Nc1nc(SCC(=O)NC2CCCCC2)n[nH]1,1.1,2.9%,6.6%,15.7%,-1.2%,-13.6
Cc1ccnc(SCc2cn3c(C)cccc3n2)n1,26.1*,-27.8%,2.3%,-26.7%,0.6%,59.2
CC(C)C(=O)Nc1ccc(C(=O)Nc2ccc(S(=O)(=O)N3CCOCC3)cc2)cc1,-1.7,260.1%,0.7%,?,-4.5%,-7.6
CCC(=O)Nc1nnc(CSCc2ccc(F)cc2)s1,-3.8,0.928µM*,-8.5%,/,-1.5%,-10.2
COc1cccc(NC(=O)CN(C)C(=O)/C=C/c2ccc3ccccc3n2)c1,/,?,/,11.7µM*,/,/
O=C(c1cc(COc2ccc3c(c2)CCCC3)on1)N1CCCC1,46.9*,3.9%,-28.4%,23.8%,-4.4%,50.6*
COC(=O)Cc1c(C)nc2nc(-c3ccc(C)cc3)[nH]n2c1=O,-3.0,15.1%,0.8%,/,15.2%,-5.2
CCCC1=NN(c2ccc([N+](=O)[O-])cc2)C(=O)/C1=C/N(C)C,19.8*,2.8%,-11.7%,39.8%,-6.3%,20.1
Cc1ccc(-c2cc(C(=O)NC3CCCC3)no2)cc1,37.2*,33.6%,-30.8%,108.5%,-0.9%,92.2*
CCN1C(=O)[C@H]2[C@H]3[C@H](O)[C@H](O)C/C(=N\OC[C@@H](C)[C@H](OCc4ccccc4)C(C)C)[C@@H]3CC[C@H]2C1=O,-3.5,?,-24.9%,10.4µM*,5.4%,13.4
O=C(Nc1ccon1)c1ccc(S(=O)(=O)N2CCCCCC2)cc1,-2.1,?,?,9.28µM*,3.2%,15.2
CCOC(=O)CC(NC(=O)CCc1c(C)nc2ncnn2c1C)c1ccc(OC(C)C)cc1 (stereo not drawn),-6.8,?,/,?,-1.0%,2.1
COc1ccc(C(CCNCc2ccc(N(C)C)cc2)C(C)C)cc1 (stereo not drawn),-0.7,7.38µM*,-2.3%,9.28µM*,-0.2%,-13.9
Fc1ccc(CN2CC[C@H]3C=CCc4cccc(c43)C2)cc1,/,?,/,10.4µM*,0.7%,/
CN1CCCN(C(=O)CNC(=O)c2ccc(Cl)cc2Cl)CC1,/,/,/,/,1.8%,/
COc1ccccc1NC(=O)CN(Cc1ccccc1)S(C)(=O)=O,-1.7,8.2%,-0.6%,5.7%,-13.0%,-5.2
COC(CN1CCc2c(C)nc3c(C#N)cnn3c21)OC,-0.8,-2.6%,6.6%,-1.5%,3.4%,-2.8
O=[N+]([O-])c1ccc(Sc2ccc(Cl)c(Cl)c2)nc1,6.4,-24.3%,15.2%,10.0%,-3.3%,-12.0
CCOc1ccccc1C1CC(=O)Nc2cc(C)c(C)cc21 (stereo not drawn),-4.5,11.7µM*,-3.1%,16.4%,4.0%,/
Cc1cc(C)nc(N(C#N)Cc2cccc3ccccc23)n1,5.8,/,-9.5%,?,-9.8%,-8.6
CCOC(=O)C1=C(c2ccccc2)NC(SC)=C(C#N)C1c1cccnc1 (stereo not drawn),-0.8,11.7µM*,-17.3%,?,-2.4%,8.8
O=C(Nc1ccnn1C1CCN(Cc2ccccc2OC(F)F)CC1)c1cccc(F)c1,1.3,14.1%,-12.1%,-4.1%,-1.5%,-2.5
SMILES,CHX counter,Pf growth 96h,NS1 inh,Pf growth 48h,SARS PLpro yeast,Shiga inhibitor
Cc1nn(-c2ccccc2)c2[nH]c(=O)c(CNc3ccc4c(c3)OCCO4)cc12,41.7*,-0.1%[5.75 µM],-5.9%,47.8%,3.9%,112.8*
COc1cc(OC)cc(C(=O)N2CCC(n3c(C)nc4cc(F)ccc43)CC2)c1,-1.9,13.1µM*,-17.3%,/,3.9%,-11.2
COC(=O)c1[nH]c2ccccc2c1Sc1ccccc1,-1.0,-14.0%,7.4%,-10.9%,-0.5%,-1.5
O=C(Nc1cccc(C(=O)O)c1)Nc1ccc2c(c1)OCO2,29.7*,-26.2%,?,231.0%,-3.3%,36.1*
Cc1n[nH]c(=O)c2c(NC(=O)CSc3nncn3C(C)C)oc(C)c12,/,14.1%,/,-23.1%,1.3%,/
CCCN(CCC)c1nc(C#N)nc(N(CCC)CCC)n1,8.3,8.28µM*,/,11.7µM*,-3.1%,11.4
C[C@H](NC(=O)[C@@H](N)Cc1ccc(O)cc1)C(=O)NCC(=O)N[C@H]1CSSC[C@@H](C(=O)O)NC(=O)[C@H](CO)NC(=O)[C@H]([C@@H](C)O)NC(=O)[C@H](Cc2ccccc2)NC(=O)[C@H]([C@@H](C)O)NC(=O)[C@H](CCCCN)NC(=O)[C@H](Cc2c[nH]c3ccccc23)NC(=O)[C@H](Cc2ccccc2)NC(=O)[C@H](Cc2ccccc2)NC(=O)[C@H](CC(N)=O)NC(=O)[C@H](CCCCN)NC1=O,-4.5,/,/,/,/,-6.1
COc1cccc(C2Nc3ccccc3C(=O)N2c2ccc(F)cc2)c1O (stereo not drawn),59.4*,222.6%,-0.6%,/,-1.6%,79.2*
Cc1ccc(NCC(=O)N2CCN(S(=O)(=O)c3ccccc3)CC2)cc1F,/,?,/,-27.6%,1.3%,/
O=C1CN(C(=O)COC(=O)CNS(=O)(=O)/C=C/c2ccccc2)c2ccccc2N1,6.1,32.0%,1.8%,201.1%,-3.8%,20.6
O=C1OC(c2ccccc2)=C/C1=C/N1CCCCC1,38.5*,-16.3%,-51.5%,140.0%,-13.2%,125.8*
O=C(O)C1C2CCC(O2)C1C(=O)NCc1ccc(Cl)cc1 (stereo not drawn),-2.3,31.2%,0.5%,20.5%,2.8%,-5.2
Cc1ccc(C(=O)N(C)Cc2ccccc2)cc1S(=O)(=O)N1CCOCC1,-2.8,23.0%,-1.2%,-28.6%,3.7%,-5.5
COc1ccc(SCC(CC(C)C)N2CCN(C)CCC2=O)cc1 (stereo not drawn),25.3*,/,/,/,/,52.7*
O=C(Cc1cccc(F)c1F)NC1CCCN(Cc2ccc(Cl)cc2)C1 (stereo not drawn),-0.6,?,12.5%,?,-3.1%,-3.3
COc1ccc(/C=C/c2cc(C(F)(F)F)on2)cc1,40.1*,51.2%,4.1%,48.8%,0.7%,63.8*
CCOC(Cn1ccc(=O)[nH]c1=O)OCC,-1.9,14.5%,5.2%,1.8%,0.6%,-1.1
CC(=O)NCCc1csc(-c2ccccc2)n1,16.0*,?,-3.5%,66.8%,4.7%,38.8
CC(C)(O)c1cn(-c2nonc2N)nn1,-2.2,12.2%,0.7%,10.3%,3.8%,-14.0

# High-throughput results from PubChem.
